Assay results: PubChem BioAssay AID440 (NMMLSC, 2006)
Out of some 24,000 compounds screened, about 180 (0.75%) were called active. Many of the other results were omitted from the sample, so actives are more common in it than they were. Unmarked numbers belong to inactive results. Cut-off read from the data, not from the text of the source: active = inhibition above about 30%; inconclusive = no clear call, values can overlap the other calls; inactive = below that.

target: fMet-Leu-Phe receptor (Homo sapiens) (UniProt P21462); assay: human FPR ligands by binding competition, primary screen, cell-based, FPRL1 counter-screen, flow cytometry (AID 440); conditions: FPR-expressing cells, fluorescent ligand binding, active compounds read high, concentration not given here;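 note: 0% = buffer wells and 100% = receptor blocker peptide wells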
Sequence (P21462 whole entry, looked up): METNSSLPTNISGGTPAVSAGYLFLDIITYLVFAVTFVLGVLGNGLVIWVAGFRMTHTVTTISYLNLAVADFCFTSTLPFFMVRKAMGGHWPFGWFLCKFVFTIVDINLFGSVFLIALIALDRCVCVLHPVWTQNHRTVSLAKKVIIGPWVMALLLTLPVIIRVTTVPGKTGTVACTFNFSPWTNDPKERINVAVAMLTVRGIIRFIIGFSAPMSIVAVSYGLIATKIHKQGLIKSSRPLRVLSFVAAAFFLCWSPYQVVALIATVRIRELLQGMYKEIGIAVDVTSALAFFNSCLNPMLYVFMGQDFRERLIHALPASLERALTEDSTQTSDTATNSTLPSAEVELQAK

SMILES | inhibition
O=C(Cn1nnc(-c2ccc(CN3CCOCC3)cc2)n1)NC1CCCCC1 | 5.2%
CCCS(=O)(=O)N1CCC(C(=O)NCCCN(C)Cc2ccccc2)CC1 | -2.3%
CCC(C)(C(=O)NC1CCCC1)N(C(=O)CNC(C)=O)c1ccc(C)cc1 (stereo not given) | 5.8%
COc1ccc(NC(=O)c2c(SC)nsc2SC)cc1 | 2.1%
Nc1ccc(-n2nncc2-c2ccco2)cc1 | 3%
CCOc1ccc(NC(=O)CCS(=O)(=O)c2cccc3nsnc23)cc1 | 7.6%
CCn1ncc(C2=NOC(C(=O)Nc3ccccc3C(=O)OC)C2)c1C (stereo not given) | 5.9%
COC(=O)c1c(-c2ccc(C)cc2)csc1N | 7%
CCOC(=O)C1CCN(C(=O)CSc2cc(=O)n(C)c3ccccc23)CC1 | -1.5%
CCCOc1ccc(C2C(C(=O)c3ccc(C)o3)=C(O)C(=O)N2CCCn2ccnc2)cc1 (stereo not given) | 52.8% (active)
O=C(Nc1ccccc1)N(Cc1cccnc1)Cc1ccco1 | 4.3%
CC(=O)c1cccc(S(=O)(=O)N2CCC(n3nnc4cc(F)ccc43)CC2)c1 | 9.5%
C=CCN(CC=C)C(=O)CN1C(=O)c2ccccc2C1=O | 13.3%
CCOC(=O)N1CCN(C(=O)CSc2nnc(-c3c[nH]c4ccccc34)n2CCOC)CC1 | 8.4%
Cc1sc(NC(=O)C2C3CCC(O3)C2C(=O)O)c(C(=O)OC(C)C)c1-c1ccc(Cl)cc1 (stereo not given) | 6.3%
O=C(O)CC(c1ccccc1)n1cnnn1 (stereo not given) | -4.6%
Cn1c(=O)n(C)c2cc(CNc3ccc(N4CCOCC4)c(C(=O)O)c3)ccc21 | 0.5%
O=C(NCCCN1CCN(C2CCCCC2)CC1)Nc1ccccc1C(F)(F)F | 1.3%
CCOC(=O)c1cc(NC(=O)SCC(=O)O)c(C)nc1C | 3.8%
COc1ccc(C(=O)Nc2nncs2)c(OC)c1 | 5.3%

SMILES | inhibition
O=C(OCc1ccccc1F)c1ccc2c(c1)OCCO2 | 3.6%
COc1c(F)c(F)c(C(=O)O)c(Nc2ccccc2C)c1F | -4.8%
CCOC(=O)c1cc2cc(-c3c(C(=O)OCC)oc4cc(O)cc(O)c4c3=O)ccc2o1 | -2.3%
Cc1ccc(C)c(S(=O)(=O)n2cnc3ccccc32)c1 | -0.2%
Cc1nc(CNS(=O)(=O)c2cccnc2)cs1 | 1.9%
Cc1cccc(N2C(=O)SC(N(CC(=O)O)c3cccc(C)c3)C2=O)c1 (stereo not given) | 76.8% (active)
COc1cc(C2C(C(=O)c3ccc(C)o3)=C(O)C(=O)N2CCc2ccccc2)ccc1O (stereo not given) | 69.9% (active)
COc1ccccc1C1/C(=C(/O)c2ccc(C)cc2)C(=O)C(=O)N1Cc1ccco1 (stereo not given) | 4.3%
CCCOC(=O)Nc1sc2c(c1C(=O)OCC)CCC2 | -12.7%
CCOc1ccc(/C(O)=C2/C(=O)C(=O)N(Cc3cccnc3)C2c2ccc(N(C)C)cc2)c(C)c1 (stereo not given) | 27.7%
CCn1ncc(C2=NOC(C(=O)N3CCN(c4ccccc4)CC3)C2)c1C (stereo not given) | -5.6%
Clc1ccc(Cc2nn3c(-c4ccncc4)nnc3s2)cc1 | 46.7% (active)
Cc1cc(C)nc(-n2nc(C)cc2NC(=O)c2ccc(Br)o2)n1 | -6.1%
O=C(O)Cc1ccc(NC(=O)C2CCCCC2C(=O)O)cc1 (stereo not given) | -9.4%
COc1cc2c(cc1NC(=O)CN1CCN(S(=O)(=O)c3ccc(F)cc3)CC1)oc1ccccc12 | 2.8%
CCOC(=O)N1CCN(C(=O)c2cc3c(-c4ccc(Cl)cc4)nn(C)c3s2)CC1 | 8.5%
COc1ccc(Cn2nnc3c(=O)[nH]c(C4CCN(C(=O)c5ccccc5Cl)CC4)nc32)cc1 | -0.8%
Cc1nc(C)c(C(=O)Nc2cccc(C)c2C)o1 | 3%
CCCCOCCCNC(=O)c1ccccc1OCC | 1.4%
O=C(CN1C(=O)C2C3C=CC(C3)C2C1=O)NCC1COc2ccccc2O1 (stereo not given) | -0.7%

SMILES | inhibition
CC(=O)Nc1cc(C(=O)O)ccc1S(=O)(=O)c1ccc(Cl)cc1 | -2.3%
O=C1CC(c2ccccc2)CC(O)=C1C=NCCN1CCOCC1 (stereo not given) | 9.7%
O=C1c2ccccc2C(O)N1Cc1ccccc1 (stereo not given) | -3.5%
O=C(Nc1cccnc1)c1noc2c1CCCCC2 | -1.9%
Cc1cc(=O)oc(C)c1C(=O)NCc1ccc(F)cc1 | -12.6%
CC(C)OC(=O)c1cc(NC(=O)C2C3CCC(O3)C2C(=O)O)cc(C(=O)OC(C)C)c1 (stereo not given) | 39.8% (active)
O=C(Cn1nc(Cc2cccnc2)c2ccccc2c1=O)NCC1CCCO1 (stereo not given) | 0.4%
Cc1cc(N2C(=O)C(=O)/C(=C(/O)c3ccc(Cl)cc3)C2c2cccc(Br)c2)no1 (stereo not given) | 3.2%
CCOc1ccc(Cn2nnc(C(=O)Nc3ccc(OC)cc3OC)c2N)cc1 | -3.7%
COc1ccc(OC)c(NC(=O)CCN2CCC(C)CC2)c1 | -5.8%
O=C(Nc1ccccc1C(F)(F)F)c1cc(-c2ccc(O)cc2)on1 | -2.3%
CCOC(=O)c1oc2ccccc2c1NC(=O)c1cccs1 | -2.1%
CCOC(=O)c1sc(=S)n(-c2cccc(OC)c2)c1N | 11%
CCn1ncc(Br)c1C(=O)Nc1cc(C)ccc1F | 0.8%
CCOc1cccc(-c2nnc3sc(COc4ccc(OC)cc4)nn23)c1 | -4.8%
CCOC(=O)c1sc(=S)n2c1[nH]c(=O)c1ccc(C(=O)OC)cc12 | 35.8% (active)
CCOC(=O)Cn1c2c(c(-c3ccccc3OC)cc1=O)CCCC2 | 10.1%
COCCNC(=O)Cn1cc2c(n1)CCCCC2 | -5.5%
c1ccc(COc2nsnc2N2CCOCC2)cc1 | -1.9%
O=C(Nc1ccc(Cl)cn1)Nc1cccs1 | -2.2%
